Source: PubChem BioAssay AID602449 (Sanford-Burnham Center for Chemical Genomics, 2012)
“And” between values parts separate entries of the source, which are not always exact repeats. Equal entries are not always repeated. In all, about 360,000 compounds went through this assay and about 5,000 (1.4%) were called active.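 The calls were made as follows: active = inhibition of 50% or more, scaled per plate between neutral and stimulator controls; inactive = the rest.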 The full list was thinned out, with actives kept by preference. Where a structure was tested more than once in an assay, its records may differ in their call.

Assay: blockers of Ca2+-induced mitochondrial swelling – biochemical, isolated mouse mitochondria, absorbance, primary screen (AID 602449);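 also: 0% = DMSO wells given calcium and 100% = 1 mM EGTA wells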
Conditions: 30 min, at 10 µM, stronger effect = higher value

SMILES	inhibition
O=S(=O)(NCC1OCCc2ccccc21)c1ccccc1 (stereo not given)	4.3% (inactive)
O=C1CCCN1CCCNC(=S)Nc1ccc(F)c(Cl)c1	96.1% (active)
O=C(O)c1cc(S(=O)(=O)N(Cc2ccccc2)c2cccc(C(F)(F)F)c2)ccc1Cl	0.9% (inactive)
Cc1ccc(-c2nc(C)sc2CC(=O)OCC(=O)Nc2c(F)cccc2F)cc1	0.8% (inactive)
Cc1ccc(N(CCC(=O)O)S(=O)(=O)c2cccc(C(F)(F)F)c2)cc1	1.1% (inactive)
CCOC(=O)N1CCN(C(=O)c2ccc(CN(c3ccc(C)c(C)c3)S(C)(=O)=O)cc2)CC1	5.2% (inactive)
CC(C)(C)C(=O)NC(NC(=S)Nc1ccc(S(N)(=O)=O)cc1)C(Cl)(Cl)Cl (stereo not given)	-2.5% (inactive)
O=C(c1cc(COc2c(F)cccc2F)on1)N1CCSCC1	2% (inactive)
O=C1CCC(C(=O)N2CCCCO2)CN1Cc1cccc(C(F)(F)F)c1 (stereo not given)	0.5% (inactive)
CN1CCN(CCNC(=O)Nc2ccccc2[N+](=O)[O-])CC1	-0.3% (inactive)
CCCCCc1c(-c2ccc(OC)c(OC)c2)ncn1CCc1ccccc1OC	5.6% (inactive)
CSc1ccc(/C=C2\NC(=O)NC2=O)cc1	0.6% (inactive)
S=C(NCc1cccs1)Nc1ccc(Cl)cc1	23.7% (inactive)
CCOC(=O)c1ccc(NC(=O)CCn2c(=O)oc3ccccc32)cc1	0.1% (inactive)
O=C(C1Cc2ccccc2CN1C(=O)c1ccco1)N1CCN(c2ccccc2)CC1 (stereo not given)	0.7% (inactive)
O=C(N/N=C/c1ccc(O)c(O)c1)C1c2ccccc2Oc2ccccc21	104% (active)
CCC(C(=O)NCc1ccccc1)n1c(Cc2cc(F)cc(F)c2)nc2ccccc21 (stereo not given)	2.2% (inactive)
COCCNc1nc(NCc2ccc(NC(C)=O)cc2)c2sccc2n1	-1.4% (inactive)
Cc1c(C)n2c(SCC(=O)NC3CCCC3)nnc2[nH]c1=O	-1.2% (inactive)
Cc1ccc(F)cc1NC(=O)Cc1nn(C)c(=O)c2ccccc12	69.1% (active)
O=C(CSc1ccc(-c2ccco2)nn1)NCc1ccc2c(c1)OCO2	-0.3% (inactive)
CCCCN(CCCC)CCC(O)c1cc2c(Cl)cc(Cl)cc2c2cc(C(F)(F)F)ccc12 (stereo not given)	112% (active)
CN(C)CCCN1C(=O)CSC1c1ccc([N+](=O)[O-])cc1 (stereo not given)	-0.2% (inactive)
O=c1c(-c2ccc3c(c2)OCCO3)c(C(F)(F)F)oc2cc(O)cc(O)c12	89.4% (active)

SMILES	inhibition
Cc1ccc(C(=O)N2CCN(C3CCCCC3)CC2)s1	-0.6% (inactive)
O=C(CSc1nc(C2CC2)nc2ccccc12)Nc1cccc(O)c1	-0.4% (inactive)
Nc1ncc(CN2CCCC(C(=O)Nc3ccc(-c4ccco4)cc3)C2)cn1 (stereo not given)	-0.6% (inactive)
O=C(Nc1nnc(COc2ccccc2)s1)Nc1ccccc1F	6.4% (inactive)
Cc1c(Cl)c([N+](=O)[O-])nn1CC(=O)NCC1CCCO1 (stereo not given)	-1.6% (inactive)
O=c1c2[nH]c3ccc(Cl)cc3c2ncn1Cc1ccccn1	0.2% (inactive)
CC(Oc1ccc(F)cc1)C(=O)Nc1ccccc1C(=O)NC1CC1 (stereo not given)	-1.6% (inactive)
COc1ccccc1NC(=O)C1=C(C)Nc2nc3ccccc3n2C1c1cccs1 (stereo not given)	0.9% (inactive)
Cc1ccc(C(=O)c2ccc(N3CCN(C)CC3)c([N+](=O)[O-])c2)cc1	0.6% (inactive)
COc1ccc(S(=O)(=O)N2CCOCC2)cc1NC(=O)CSc1cc(C)ccc1C	-0.5% (inactive)
COc1ccc(NC(=O)COC(=O)c2ccc(NS(=O)(=O)/C=C/c3ccccc3)cc2)cc1	-9% (inactive)
CCN(CC)C(=O)Oc1ccc(OC(=O)N(CC)CC)cc1	-0.8% (inactive)
O=C(Nc1ccccc1)c1ccccc1Br	-0.9% (inactive)
CC(Oc1ccc(-c2ccccc2)c(F)c1)c1ccn(S(=O)(=O)c2cccc3ccccc23)n1 (stereo not given)	1% (inactive)
c1ccc2c(c1)CSc1sccc1C2=C1CCNCC1	94.3% (active)
CC1=C(C(=O)N(C)C)CC(CC(=O)NCCc2ccccn2)C(=O)N1CCC1=CCCCC1 (stereo not given)	-0.3% (inactive)
CCc1nc2c(OCc3cccc(OC)c3)cccn2c1N(C)C(=O)C(C)C	-1.6% (inactive)
COC(=O)c1sccc1NC(=O)CSc1ccccc1NS(=O)(=O)c1cc(Cl)ccc1Cl	86.3% (active)
CCCc1nc2scc(-c3ccc(C)cc3)c2c(=O)n1N	89.9% (active)
CC(C)NS(=O)(=O)c1ccc(NC(=O)C2CCCCC2)cc1	-1.2% (inactive)
c1csc(-c2nnc(COc3ncnc4sccc34)o2)c1	1.9% (inactive)
Cc1nc(-c2ccc(F)cc2)c(CC(=O)Nc2cc(S(=O)(=O)N3CCCCC3)ccc2C)s1	-0.4% (inactive)
CCc1ccccc1NC(=O)CN(C)C(=O)COc1ccc(C)nc1[N+](=O)[O-]	14.3% (inactive)
O=C1N=C2SCCN2/C1=C\c1c(Cl)cccc1Cl	-0.2% (inactive)

SMILES	inhibition
Cc1sc2ncnc(N3CCC(C(=O)NNC(=O)c4ccc(F)cc4)CC3)c2c1C	0.7% (inactive)
CCc1nc2c(OCc3ccc(F)c(F)c3)cccn2c1N(C)C(=O)c1ccco1	-2.8% (inactive)
CCc1cc2c(SCC(=O)Nc3ncc(Cl)c(C)c3Cl)ncnc2s1	46.1% (inactive)
S=C(NCCCc1ccccc1)Nc1ccc(Br)cc1	85.9% (active)
COc1cc(C(=O)Nc2cc(C(F)(F)F)ccc2-n2cncn2)cc(OC)c1OC	-0.1% (inactive)
COc1ccc(S(=O)(=O)NCCCCOc2ccc(Cl)cc2)cc1	98.5% (active)
O=C(CCC(=O)N1CCN(S(=O)(=O)c2ccc(Cl)cc2)CC1)NCc1cccc(C(F)(F)F)c1	-2.6% (inactive)
CCc1ccc(C(=O)NNC(=O)C2CCN(c3ncnc4sc(C)c(C)c34)CC2)cc1	-0.3% (inactive)
Cc1ccc(S(=O)(=O)N(Cc2ccccc2)c2ccccn2)cc1[N+](=O)[O-]	0.2% (inactive)
CCc1cc2c(N3CCN(c4nnc(CC)s4)CC3)ncnc2s1	58.3% (active)
C=CCOc1ccccc1CNn1c(C)n[nH]c1=S	-0.7% (inactive)
COc1cc(NC(=O)c2cncc(-c3ccc(C#N)cc3)c2)cc(C(=O)Nc2cccc(C(F)(F)F)c2)c1	93.8% (active) and 48.4% (inactive)
Cc1nc(N2CCC(C)CC2)c2c(C)c(C(=O)Nc3cc(F)ccc3C)sc2n1	13.5% (inactive)
CCCN1C2=C(C(=O)CCC2)C(c2ccc(O)c(Br)c2)C2=C1CCCC2=O	0.7% (inactive)
Cc1ccc(Nc2c(F)c(F)c(F)c(F)c2C(=O)O)c(C)c1	-0.7% (inactive)
CC(NC(=O)CN1CCN(Cc2ccc(Cl)cc2)C1=O)c1ccc2c(c1)OCCO2 (stereo not given)	-2.1% (inactive)
CN(C(=O)Nc1ccc(Cl)cc1)n1cnc2ccccc2c1=O	55.1% (active)
COc1ccc(C(=O)OCC(=O)Nc2cccc(C(C)=O)c2)cc1OC	-2% (inactive)
Cc1nc2scc(-c3cccs3)c2c(=O)n1N	-3.1% (inactive)
COc1ccc(Br)cc1C(=O)NC(=S)Nc1cc(-c2nc3ccccc3[nH]2)ccc1C	70.7% (active)
c1ccc2c(CSCc3nc4ccccc4[nH]3)cccc2c1	74.4% (active)
Cc1ccc(-c2nc(COC(=O)c3c(C)noc3C)cs2)cc1	88.5% (active)
CCC(C)(C)c1ccc(Oc2ccc(NC(=O)COC(=O)C3=COCCO3)cc2)cc1	79.2% (active)
CN(C)CCNC(=O)c1cccc(-c2cnc3c(NC=O)cc(-c4cccc(C(F)(F)F)c4)cn23)c1	-2.1% (inactive)

SMILES	inhibition
O=C(COC(=O)c1ccccc1NC(=O)c1ccco1)Nc1ccc2c(c1)OC(F)(F)O2	60.9% (active)
Cc1c(NC(=O)CCCOc2ccccc2)cccc1[N+](=O)[O-]	0.1% (inactive)
CCOCCCNC(=O)C1(O)c2cc(Br)ccc2NC(=O)N1c1ccc(C)c(C)c1 (stereo not given)	0.7% (inactive)
Cc1cc(C)c(NC(=O)CS(=O)CC(=O)Nc2cccnc2)c(C)c1 (stereo not given)	-1.4% (inactive)
COc1ccc(C)cc1-n1nnnc1SCC(=O)c1cc(C)n(Cc2ccco2)c1C	-2.3% (inactive)
Cc1cc(C)c(C)c(S(=O)(=O)Nc2cccnc2)c1C	1.4% (inactive)
Cc1cc(C(=O)COC(=O)C2CC2)c(C)n1-c1ccc(F)cc1	0.2% (inactive)
CC(=O)Nc1ccc(OCC(O)CN2CCN(c3ccccc3Cl)CC2)cc1 (stereo not given)	-1.1% (inactive)
O=C(CN1CCN(C(=O)c2ccco2)CC1)Nc1ccc(Cl)c(C(F)(F)F)c1	-0.1% (inactive)
CCN1/C(=C\c2ccc3ccccc3[n+]2CC)Sc2cc(C)ccc21	101% (active)
CN(C)C(CNC(=O)c1cccc(S(=O)(=O)Nc2ccc(Br)cc2)c1)c1ccco1 (stereo not given)	-0.5% (inactive)
COc1ccc2oc(-c3cccc(NC(=O)CSc4ccc(Cl)cc4)c3)nc2c1	86.6% (active)
CC1(C(=O)O)CCC(C(=O)Nc2ccc(Cl)c(Cl)c2)C1(C)C (stereo not given)	3.1% (inactive)
Cc1cc(C)c(NC(=O)CSc2nc3ccncc3[nH]2)c(C)c1	-1.3% (inactive)
Cc1cc(NC(=O)OC(C)C)ccc1-c1ccc(NC(=O)OC(C)C)cc1C	0.8% (inactive)
O=C(O)CC/C(=C\c1cc2c(cc1Br)OCO2)c1nc2ccccc2s1	0.4% (inactive)
CC1=NN(/C(=N\c2nnc(C)s2)Nc2ccccc2)[C@H](c2ccc(C)cc2)S1	0.1% (inactive)
COc1cccc(C(O)c2ncc(-c3ccc4ccccc4c3)[nH]2)c1 (stereo not given)	-0.1% (inactive)
O=S(=O)(Cc1cc(Cl)nc(-c2cccnc2)n1)c1ccccc1	0.8% (inactive)
O=C(NCc1cn2ccsc2n1)Nc1cccc(Cl)c1	-1.5% (inactive)
CC(=O)c1cccc(NC(=S)N2CCN(S(C)(=O)=O)CC2)c1	0.1% (inactive)
COc1ccc(CCC(C)N2CCc3ccccc3C2)cc1 (stereo not given)	-0.5% (inactive)
COC(=O)[C@@]12C[C@@H](CC(=O)NCCCCc3ccccc3)C(=O)N(CCc3ccc(OC)c(OC)c3)C1=CCC(C)(C)C2	-2.6% (inactive)
